Results filed as inconclusive are left out. Entries that show only a call come without a potency. Calls of active or inactive are those of the source. Calls come from the whole dose curve; as a rule, active = well fitted cell-killing curve with a large enough effect; inconclusive = small, poorly fitted or top-dose-only effect, or effect the other way; inactive = flat fitted curve, though single readings scatter. Where a SMILES comes first, the peptide text is derived from it. [ ]: non-standard residue; d: D form. ξ: configuration not given here. ξPhe(βξ-Me) = CC(c1ccccc1)C(N)C(=O)O; GABA = NCCCC(=O)O
Potency is the fitted concentration of half-maximal effect.

The first experiment relates to CASKI. Nature of the experiment: Primary qHTS to identify gynecologic anti-cancer compounds using libraries of approved drugs and bioactive compounds (AID 1345084). Note: nearly all actives have a fitted effect of over 55% in size. As to conditions: Gynecologic cancer cell panel viability, ATPlite luminescence, 48 h; series mostly up to 57.5 µM. The method, boiled down: (§1)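 Luminescence from the ATPlite ATP-monitoring reagent indicates viable cell number; lower signal means cytotoxicity. Cells received compound 16 h after seeding and were exposed for 48 h across five concentrations.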
Background: In qHTS, concentration-response curves come from the screen itself.
Regarding `C[C@@H]1O[C@@H](OC[C@H]2O[C@@H](OCC3CCC4CC3C4(C)C)[C@H](O)[C@@H](O)[C@@H]2O)[C@H](O)[C@H](O)[C@H]1O` (some centres undefined), the Potency entry is “inactive”. For the compound `O=C1[C@H](O[C@@H]2O[C@H](CO)[C@@H](O)[C@H](O)[C@H]2O)Oc2ccccc2N1O`, the Potency result was “inactive”. Turning to `C[C@@H]1O[C@@H](O[C@H]2[C@H](OC(=O)[C@]34CCC(C)(C)C[C@H]3C3=CCC5[C@@]6(C)C[C@H](O)[C@H](O[C@@H]7O[C@H](CO[C@@H]8OC[C@H](O)[C@H](O)[C@H]8O)[C@@H](O)[C@H](O)[C@H]7O)C(C)(C)C6CC[C@@]5(C)[C@]3(C)C[C@H]4O)OC[C@@H](O)[C@@H]2O)[C@H](O)[C@H](O[C@@H]2OC[C@](O)(CO)[C@H]2O)[C@H]1O[C@@H]1OC[C@H](O)[C@H](O[C@@H]2OC[C@@H](O)[C@H](O)[C@H]2O)[C@H]1O` (some centres undefined), the activity change, negative = cytotoxicity was 2.2% [at 6.55 µM] (inactive). Consider `COC(=O)C1C(c2ccc(O)cc2)C(C(=O)OC)C1c1ccc(O)cc1` (centres undefined), for which the Potency result was “inactive”. For `CCN[C@@H]1C[C@H](N)[C@@H](O[C@H]2OC(CN)=CC[C@H]2N)[C@H](O)[C@H]1O[C@H]1OC[C@](C)(O)[C@H](NC)[C@H]1O`, the Potency result is “inactive”. `CCOC(=O)[C@H]1O[C@@H]1C(=O)N[C@@H](CC(C)C)C(=O)NCCC(C)C`: the Potency entry was “inactive”. On the same count and under the same terms, under `CC(=O)N1c2ccccc2C2(O)CC3C(=O)NC(CC(C)C)C(=O)N3C12` (centres undefined) stands “inactive”; under `CC(C)=CCC/C(C)=C/CC/C(C)=C/CC[C@]1(C)CCc2cc(O)cc(C)c2O1`, “inactive”; under `O=C(c1ccc(NS(=O)(=O)c2cccc3cccnc23)cc1)N1CCN(CC2CC2)CC1`, “inactive”. On to `COc1cc(N2CCC(O)CC2)ccc1Nc1cc(Nc2ccccc2S(=O)(=O)C(C)C)c2cc[nH]c2n1`, for which the Potency entry was “inactive”.

Take `C[C@@H]1O[C@@H](O[C@H]2[C@H](OC(=O)[C@]34CCC(C)(C)C[C@H]3C3=CCC5[C@@]6(C)C[C@H](O)[C@H](O[C@@H]7O[C@H](CO)[C@@H](O[C@@H]8O[C@H](CO)[C@@H](O)[C@H](O)[C@H]8O)[C@H](O)[C@H]7O)[C@@](C)(CO)C6[C@H](O)C[C@@]5(C)[C@]3(C)C[C@H]4O)OC[C@H](O)[C@@H]2O)[C@H](O)[C@H](O)[C@H]1O[C@@H]1OC[C@@H](O)[C@H](O[C@@H]2OC[C@](O)(CO)[C@H]2O)[C@H]1O` (some centres undefined): the activity change, negative = cytotoxicity was 12.9% [at 6.55 µM] (inactive).

The subject of another experiment is Es-2. Described as above. As to conditions: Gynecologic cancer cell panel viability, ATPlite luminescence, 48 h; series mostly up to 57.5 µM. The method, boiled down:
as §1
On to `COC(=O)C1C(CC(C)=O)C=CC(O)C12Oc1cc(C)cc(O)c1C2=O` (centres undefined), for which the Potency entry is “inactive”. Take `CC1(C)CCC[C@@]2(C)[C@H]1[C@H](O)C=C1COC(=O)[C@@]12O`: the Potency entry was “inactive”.

Take `O=C(O)Cc1nn(Cc2nc3cc(C(F)(F)F)ccc3s2)c(=O)c2nccnc12`: the Potency result is “inactive”. Regarding `CC1CCC2(C(=O)OC3OC(CO)C(O)C(O)C3O)CCC3(C(=O)O)C(=CCC4C5(C)CCC(OC6OC(C)C(O)C(O)C6O)C(C)(C)C5CCC43C)C2C1C` (centres undefined), the Potency entry was “inactive”. Regarding `CC(CO[C@@H]1O[C@H](COC(=O)/C=C/c2ccc(O)c(O)c2)[C@@H](O)[C@H](O)[C@H]1O)C1(O)COC(=O)C1` (some centres undefined), the Potency result was “inactive”.

For the compound `CCCCN(CCCC)C(=O)CN1C[C@H](c2ccc3c(c2)OCO3)[C@@H](C(=O)O)[C@@H]1c1ccc(OC)cc1`, the Potency result was “inactive”.

Turning to `CC(C)C(=O)O[C@@H]1[C@@H](O)[C@@H](O[C@H]2O[C@H](CO)[C@@H](O)[C@H](O)[C@H]2O)O[C@H](CO)[C@H]1O`, the Potency entry was “inactive”. For the compound `CC1(C)CC[C@]2(C(=O)O)CC[C@]3(C)C(=CCC4[C@@]5(C)CCC(O[C@@H]6OC[C@H](O)[C@H](O)[C@H]6O[C@@H]6O[C@H](CO)[C@@H](O)[C@H](O)[C@H]6O)[C@@](C)(CO)C5CC[C@]43C)[C@@H]2C1` (some centres undefined), the Potency entry was “inactive”. `CCc1c(CC(N)=O)c2cc(OCCCP(=O)(O)O)ccc2n1Cc1ccccc1`: the Potency entry was “inactive”. On to `COc1ccc(C[C@H](N)C(=O)N[C@H]2[C@@H](O)[C@H](n3cnc4c(N(C)C)ncnc43)O[C@@H]2CO)cc1`, for which the Potency is 3.16 µM (active).

Take `COC(=O)C1=CO[C@@H](O[C@@H]2O[C@H](CO)[C@@H](O)[C@H](O)[C@H]2O)[C@@H]2[C@@H](C(=O)OC)[C@@H](O)C(O)[C@H]12` (some centres undefined): the Potency result is “inactive”. In the case of `CC(C)CC1NC(=O)C(C(C)c2ccccc2)NC(=O)C(C(C)C)NC(=O)C(C)NC(=O)CCCNC(=O)C(Cc2c[nH]c3ccccc23)NC(=O)C(C)NC1=O` (stereo not drawn) (cyclo([GABA]AV[ξPhe(βξ-Me)]LAW); configuration not given here), the Potency result was “inactive”. For the compound `C=C1CCC2C(C)(C)C(O)CCC2(C)C1CCC(C)CCOC(=O)CCC(=O)O` (centres undefined), the Potency entry is “inactive”.

As for `COc1cc(C)c(C(=O)O[C@H]2[C@@H](O)[C@H](n3ccc(=O)[nH]c3=O)O[C@@H]2CO)c(OC)c1`, the Potency entry is “inactive”.

Take `COC(=O)C1=COC(O[C@@H]2O[C@H](CO)[C@@H](O)[C@H](O)[C@H]2O)/C(=C\COC(=O)c2ccc(OC3OC(CO)C(O)C(O)C3O)c(OC)c2)C1CC(=O)OCCc1ccc(O)cc1` (some centres undefined): the activity change, negative = cytotoxicity is 1.38% [at 11.6 µM] (inactive).

As for `COc1cc(CC(COC2OC(CO)C(O)C(O)C2O)c2cc(/C=C/CO)cc(OC)c2O)ccc1O` (centres undefined), the Potency entry was “inactive”. Take `CC1(C)C[C@H]2C3=CCC4[C@@]5(C)CC[C@H](O[C@H]6O[C@H](C(=O)O)[C@@H](O)[C@H](O)[C@H]6O[C@H]6O[C@H](CO)[C@@H](O)[C@H](O)[C@H]6O[C@@H]6O[C@H](CO)[C@@H](O)[C@H](O)[C@H]6O)[C@](C)(CO)C5CC[C@@]4(C)[C@]3(C)CC[C@@]2(C)[C@H](O[C@@H]2OC[C@H](O)[C@H](OC3O[C@H](CO)[C@@H](O)[C@H](O)[C@H]3O)[C@H]2O)[C@@H]1O` (some centres undefined): the activity change, negative = cytotoxicity is 0.0485% [at 6.55 µM] (inactive). `O=C1N(CC2CCCCN2)CCN1c1ccccc1` (centres undefined): the Potency result is “inactive”. Still for that read-out and setting: under `CCCOc1ccn2c(C(C)=O)cc(-c3ccccc3S(C)(=O)=O)c2c1` stands “inactive”. Take `COc1cc(/C=C/C(=O)O[C@H]2[C@H](O)[C@@H](CO)O[C@@]2(CO)O[C@H]2O[C@H](COC(=O)c3ccc(O)cc3)[C@@H](O)[C@H](O)[C@H]2O)cc(OC)c1OC`: the Potency result is “inactive”. For `OC[C@H]1O[C@@H](n2cnc3c2NC=NC[C@H]3O)C[C@@H]1O`, the Potency entry was “inactive”. In the case of `CNc1nc(Nc2cnn([C@H]3CCN(C4COC4)C[C@@H]3F)c2Cl)ncc1C(F)(F)F`, the Potency result was “inactive”. As to `CCCCS(=O)(=O)Nc1ncnc(OCCOc2ncc(Br)cn2)c1-c1ccc(Br)cc1`, the Potency entry was “inactive”. Turning to `CC/C=C/CC1=C(CCCCCCCC(=O)O)CCC1=O`, the Potency entry is “inactive”. On to `C[C@@H]1O[C@@H](OC[C@H]2O[C@@H](OCCc3ccccc3)[C@H](O)[C@@H](O)[C@@H]2O)[C@H](O)[C@H](O)[C@H]1O`, for which the Potency result was “inactive”. Consider `C=C[C@](C)(CC/C=C(\C)C(=O)O)O[C@@H]1OC[C@H](O)[C@H](O)[C@H]1O`, for which the Potency entry was “inactive”. As to `FC(F)(F)c1cc(C(F)(F)F)c2ccc3nc(-c4nnco4)cn3c2n1`, the Potency result was “inactive”. On to `C[C@@H]1O[C@@H](OC[C@H]2O[C@@H](OCC3CCC4CC3C4(C)C)[C@H](O)[C@@H](O)[C@@H]2O)[C@H](O)[C@H](O)[C@H]1O` (some centres undefined), for which the Potency result is “inactive”. In the case of `O=C1[C@H](O[C@@H]2O[C@H](CO)[C@@H](O)[C@H](O)[C@H]2O)Oc2ccccc2N1O`, the Potency result was “inactive”. Regarding `C[C@@H]1O[C@@H](O[C@H]2[C@H](OC(=O)[C@]34CCC(C)(C)C[C@H]3C3=CCC5[C@@]6(C)C[C@H](O)[C@H](O[C@@H]7O[C@H](CO[C@@H]8OC[C@H](O)[C@H](O)[C@H]8O)[C@@H](O)[C@H](O)[C@H]7O)C(C)(C)C6CC[C@@]5(C)[C@]3(C)C[C@H]4O)OC[C@@H](O)[C@@H]2O)[C@H](O)[C@H](O[C@@H]2OC[C@](O)(CO)[C@H]2O)[C@H]1O[C@@H]1OC[C@H](O)[C@H](O[C@@H]2OC[C@@H](O)[C@H](O)[C@H]2O)[C@H]1O` (some centres undefined), the activity change, negative = cytotoxicity is -0.0559% [at 6.55 µM] (inactive). Take `COC(=O)C1C(c2ccc(O)cc2)C(C(=O)OC)C1c1ccc(O)cc1` (centres undefined): the Potency result is “inactive”.

Regarding `CCN[C@@H]1C[C@H](N)[C@@H](O[C@H]2OC(CN)=CC[C@H]2N)[C@H](O)[C@H]1O[C@H]1OC[C@](C)(O)[C@H](NC)[C@H]1O`, the Potency result is “inactive”. For `CCOC(=O)[C@H]1O[C@@H]1C(=O)N[C@@H](CC(C)C)C(=O)NCCC(C)C`, the Potency entry is “inactive”. Consider `CC(=O)N1c2ccccc2C2(O)CC3C(=O)NC(CC(C)C)C(=O)N3C12` (centres undefined), for which the Potency entry was “inactive”.

Turning to `CC(C)=CCC/C(C)=C/CC/C(C)=C/CC[C@]1(C)CCc2cc(O)cc(C)c2O1`, the Potency result is “inactive”. Same read-out and setting: under `O=C(c1ccc(NS(=O)(=O)c2cccc3cccnc23)cc1)N1CCN(CC2CC2)CC1` stands “inactive”; under `COc1cc(N2CCC(O)CC2)ccc1Nc1cc(Nc2ccccc2S(=O)(=O)C(C)C)c2cc[nH]c2n1`, “inactive”. Turning to `C[C@@H]1O[C@@H](O[C@H]2[C@H](OC(=O)[C@]34CCC(C)(C)C[C@H]3C3=CCC5[C@@]6(C)C[C@H](O)[C@H](O[C@@H]7O[C@H](CO)[C@@H](O[C@@H]8O[C@H](CO)[C@@H](O)[C@H](O)[C@H]8O)[C@H](O)[C@H]7O)[C@@](C)(CO)C6[C@H](O)C[C@@]5(C)[C@]3(C)C[C@H]4O)OC[C@H](O)[C@@H]2O)[C@H](O)[C@H](O)[C@H]1O[C@@H]1OC[C@@H](O)[C@H](O[C@@H]2OC[C@](O)(CO)[C@H]2O)[C@H]1O` (some centres undefined), the activity change, negative = cytotoxicity was 5.24% [at 6.55 µM] (inactive).
